Results from the supplement of paper PMC10849652.
The full data set covers some 7,900 targets. This sample favours those with a hit. About 0.6% of all pairs of compound and target were hits.

How the values were obtained:
Test in all cases: log2 fold change, soluble protein after heating vs DMSO (PISA); higher = thermal stabilisation; K562 cells, 10 uM, 30 min; active = over 0.2 and 3.5 SD of the protein, either way, in both replicates (recomputed)
[1] = compound: COC1=CC=C(C=C1)CN2C=CC3=C2C=C(C=C3)C(=O)NO
Procedure, shortened: (§1)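 Soluble protein was defined as the supernatant after 21,000xg for 90 min. It came from K562 cells at 2×10^6 cells/mL given 10 μM compound for 30 min, heated in aliquots for 3 min across 48°C-58°C, pooled, and extracted in PBS with 0.5% NP-40 at 4°C, and was quantified by TMTpro 16plex LC-MS/MS with equalised channel sums. Thermal stability against control samples, from duplicates, is reported as log2 fold change.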

filanesib = compound: CON(C)C(=O)N1N=C(c2cc(F)ccc2F)S[C@@]1(CCCN)c1ccccc1 [filanesib]
Procedure, shortened: as §1

zotarolimus = compound: CO[C@H]1C[C@@H]2CC[C@@H](C)[C@@](O)(O2)C(=O)C(=O)N2CCCC[C@H]2C(=O)O[C@H]([C@H](C)C[C@@H]2CC[C@H](n3cnnn3)[C@H](OC)C2)CC(=O)[C@H](C)/C=C(\C)[C@@H](O)[C@@H](OC)C(=O)[C@H](C)C[C@H](C)/C=C/C=C/C=C/1C [zotarolimus]
Procedure, shortened: as §1

idasanutlin = compound: COc1cc(C(=O)O)ccc1NC(=O)[C@@H]1N[C@@H](CC(C)(C)C)[C@](C#N)(c2ccc(Cl)cc2F)[C@H]1c1cccc(Cl)c1F [idasanutlin]
Procedure, shortened: as §1

alisertib = compound: COc1cc(Nc2ncc3c(n2)-c2ccc(Cl)cc2C(c2c(F)cccc2OC)=NC3)ccc1C(=O)O [alisertib]
Procedure, shortened: as §1

[2] = compound: COc1cc2nc(-c3cc(F)ccc3O)nc(N[C@@H]3CNC[C@H]3C(C)(C)O)c2cc1OC
Procedure, shortened: as §1

gefitinib = compound: COc1cc2ncnc(Nc3ccc(F)c(Cl)c3)c2cc1OCCCN1CCOCC1 [gefitinib]
Procedure, shortened: as §1

[3] = compound: COc1cccc2cc(-c3nc([C@H]4CC[C@H](C(=O)O)CC4)n4ncnc(N)c34)[nH]c12
Procedure, shortened: as §1

lapatinib = compound: CS(=O)(=O)CCNCc1ccc(-c2ccc3ncnc(Nc4ccc(OCc5cccc(F)c5)c(Cl)c4)c3c2)o1 [lapatinib]
Procedure, shortened: as §1

pictilisib = compound: CS(=O)(=O)N1CCN(Cc2cc3nc(-c4cccc5[nH]ncc45)nc(N4CCOCC4)c3s2)CC1 [pictilisib]
Procedure, shortened: as §1

[4] = compound: CS(=O)(=O)c1ccc(-c2cnc(N)c(C(=O)Nc3ccccc3)n2)cc1
Procedure, shortened: as §1

crizotinib = compound: C[C@@H](Oc1cc(-c2cnn(C3CCNCC3)c2)cnc1N)c1c(Cl)ccc(F)c1Cl [crizotinib]
Procedure, shortened: as §1

[5] = compound: C[C@@H]1COCCN1C2=NC(=NC(=C2)C3(CC3)S(=O)(=O)C)C4=C5C=CNC5=CC=C4
Procedure, shortened: as §1

[6] = compound: C[C@H](C1=CC=C(C=C1)C(=O)NC2=C3C=CNC3=NC=C2)N
Procedure, shortened: as §1

duvelisib = compound: C[C@H](Nc1ncnc2nc[nH]c12)c1cc2cccc(Cl)c2c(=O)n1-c1ccccc1 [duvelisib]
Procedure, shortened: as §1

gandotinib = compound: Cc1cc(Nc2cc(CN3CCOCC3)c3nc(C)c(Cc4ccc(Cl)cc4F)n3n2)n[nH]1 [gandotinib]
Procedure, shortened: as §1

tozasertib = compound: Cc1cc(Nc2cc(N3CCN(C)CC3)nc(Sc3ccc(NC(=O)C4CC4)cc3)n2)n[nH]1 [tozasertib]
Procedure, shortened: as §1

[7] = compound: Cc1cc(SCc2sc(-c3ccc(C(F)(F)F)cc3)nc2C)ccc1OCC(=O)O
Procedure, shortened: as §1

doramapimod = compound: Cc1ccc(-n2nc(C(C)(C)C)cc2NC(=O)Nc2ccc(OCCN3CCOCC3)c3ccccc23)cc1 [doramapimod]
Procedure, shortened: as §1

ispinesib = compound: Cc1ccc(C(=O)N(CCCN)[C@@H](c2nc3cc(Cl)ccc3c(=O)n2Cc2ccccc2)C(C)C)cc1 [ispinesib]
Procedure, shortened: as §1

Measured: log2 fold change

CD53 (UniProt P19397)
Chain of UniProt P19397 (P19397 whole entry, looked up): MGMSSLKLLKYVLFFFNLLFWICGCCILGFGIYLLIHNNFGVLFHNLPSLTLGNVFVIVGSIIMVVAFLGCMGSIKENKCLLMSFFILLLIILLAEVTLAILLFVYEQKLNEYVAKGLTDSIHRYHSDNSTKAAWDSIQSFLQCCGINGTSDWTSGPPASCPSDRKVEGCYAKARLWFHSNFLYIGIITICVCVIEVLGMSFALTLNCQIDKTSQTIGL
inactive: [1] -0.1 | filanesib 0.025 | zotarolimus -0.022 | idasanutlin 0.084 | alisertib -0.04 | [2] 0.154 | gefitinib 0.053 | [3] 0.102 | lapatinib -0.208 | pictilisib 0.276 | [4] 0.101 | crizotinib 0.047 | [5] 0.005 | [6] -0.084 | duvelisib 0.234 | gandotinib -0.016 | tozasertib -0.165 | [7] -0.11 | doramapimod 0.103 | ispinesib 0.023

CTBS (UniProt Q01459)
Chain of UniProt Q01459 (Q01459 whole entry, looked up): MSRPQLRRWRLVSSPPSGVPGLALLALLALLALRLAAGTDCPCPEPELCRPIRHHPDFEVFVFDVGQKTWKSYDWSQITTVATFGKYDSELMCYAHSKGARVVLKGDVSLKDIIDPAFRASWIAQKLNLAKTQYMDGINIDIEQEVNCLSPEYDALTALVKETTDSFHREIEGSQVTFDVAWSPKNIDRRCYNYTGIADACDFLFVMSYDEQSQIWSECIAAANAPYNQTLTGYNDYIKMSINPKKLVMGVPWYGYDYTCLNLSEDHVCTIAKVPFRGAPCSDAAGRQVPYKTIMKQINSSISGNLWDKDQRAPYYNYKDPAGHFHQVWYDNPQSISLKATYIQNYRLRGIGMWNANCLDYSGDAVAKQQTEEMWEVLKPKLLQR
inactive: [1] -0.006 | filanesib -0.038 | zotarolimus 0.002 | idasanutlin 0.018 | alisertib -0.032 | [2] 0.026 | gefitinib 0.01 | [3] 0.055 | lapatinib 0.004 | pictilisib -0.068 | [4] -0.05 | crizotinib -0.166 | [5] -0.078 | [6] 0.04 | duvelisib 0.017 | gandotinib -0.078 | tozasertib 0.069 | [7] -0.018 | doramapimod 0.009 | ispinesib -0.092

CIZ1 (UniProt Q9ULV3)
Chain of UniProt Q9ULV3 (Q9ULV3 whole entry, looked up): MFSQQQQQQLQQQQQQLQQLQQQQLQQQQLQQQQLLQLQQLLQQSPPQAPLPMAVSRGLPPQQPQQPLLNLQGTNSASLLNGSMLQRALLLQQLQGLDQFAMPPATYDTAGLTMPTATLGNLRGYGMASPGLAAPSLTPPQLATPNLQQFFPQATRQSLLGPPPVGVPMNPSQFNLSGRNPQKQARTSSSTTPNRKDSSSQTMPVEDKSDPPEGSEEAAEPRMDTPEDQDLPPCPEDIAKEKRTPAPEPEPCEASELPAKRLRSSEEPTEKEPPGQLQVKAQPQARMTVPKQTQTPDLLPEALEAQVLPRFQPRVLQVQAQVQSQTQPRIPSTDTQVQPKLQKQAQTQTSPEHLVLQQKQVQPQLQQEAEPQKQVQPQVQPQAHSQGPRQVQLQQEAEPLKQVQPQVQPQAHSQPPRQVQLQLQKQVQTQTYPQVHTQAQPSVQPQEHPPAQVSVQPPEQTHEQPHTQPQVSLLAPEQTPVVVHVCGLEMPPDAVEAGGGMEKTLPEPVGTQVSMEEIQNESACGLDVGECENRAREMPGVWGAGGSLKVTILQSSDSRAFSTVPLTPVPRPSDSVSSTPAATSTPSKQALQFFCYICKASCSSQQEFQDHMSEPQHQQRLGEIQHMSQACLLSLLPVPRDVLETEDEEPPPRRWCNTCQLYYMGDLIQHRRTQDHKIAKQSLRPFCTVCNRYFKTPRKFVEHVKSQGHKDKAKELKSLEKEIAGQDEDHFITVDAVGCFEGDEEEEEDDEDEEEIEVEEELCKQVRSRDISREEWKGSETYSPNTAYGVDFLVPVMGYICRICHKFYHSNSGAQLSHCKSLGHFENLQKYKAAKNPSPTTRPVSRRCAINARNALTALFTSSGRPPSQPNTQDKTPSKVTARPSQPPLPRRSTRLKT
inactive: [1] 0.039 | filanesib 0.04 | zotarolimus -0.006 | idasanutlin 0.054 | alisertib -0.042 | [2] -0.106 | gefitinib -0.099 | [3] 0.034 | lapatinib 0.025 | pictilisib 0.05 | [4] -0.008 | crizotinib -0.097 | [5] 0.017 | [6] -0.079 | duvelisib 0.004 | gandotinib -0.121 | tozasertib 0.022 | [7] 0.016 | doramapimod 0.005 | ispinesib -0.015

CA8 (UniProt P35219)
Chain of UniProt P35219 (P35219 whole entry, looked up): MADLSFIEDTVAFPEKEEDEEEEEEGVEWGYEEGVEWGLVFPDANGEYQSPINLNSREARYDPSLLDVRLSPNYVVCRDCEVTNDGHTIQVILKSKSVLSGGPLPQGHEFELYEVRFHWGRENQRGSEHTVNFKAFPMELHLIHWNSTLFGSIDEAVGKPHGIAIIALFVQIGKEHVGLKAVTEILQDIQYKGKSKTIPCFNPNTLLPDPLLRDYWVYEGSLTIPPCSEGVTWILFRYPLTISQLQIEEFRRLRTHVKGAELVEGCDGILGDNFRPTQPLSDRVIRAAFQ
inactive: [1] 0.046 | filanesib -0.055 | zotarolimus 0.09 | idasanutlin -0.073 | alisertib -0.112 | [2] -0.086 | gefitinib 0.023 | [3] 0.032 | lapatinib 0.008 | pictilisib 0.173 | [4] 0.003 | crizotinib -0.008 | [5] 0.117 | [6] -0.06 | duvelisib 0.1 | gandotinib -0.064 | tozasertib 0.122 | [7] 0.096 | doramapimod -0.066 | ispinesib 0.103
